Data as given in PubChem BioAssay AID1159580 (chemical genetic matrix, 2015).
Where “and” joins values, the source holds several entries; their conditions need not be identical. Identical values can stand only once. In all, about 5,500 compounds went through this assay and about 2,000 (36%) were called active. Inconclusive results (about 18%) are left out. Rule as the data show it: active = normalized growth mostly below about 0.91 (no sharp cut-off); inconclusive = no clear call, values can overlap the other calls; inactive = mostly above about 0.92. The list shows a part of the results.

Assay: chemical genetic growth profiling, strain panel (AID 1159580);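 also: tested at 20 µM; growth read once vehicle control cultures reached saturation at 30 °C; 1 = growth at the plate median or of vehicle wells; lower values mean less growth of the strain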
Conditions: S. cerevisiae deletion strains, growth OD

Measured: normalized growth

N[C@@H]1[C@@H](O)[C@H](O)[C@@H](CO)O[C@H]1O
inactive: locus YAL021C, strain ccr4, stronger effect = lower value 1.03 | locus YAL026C, strain drs2, stronger effect = lower value 1.01 | locus YAL030W, strain snc1, stronger effect = lower value 1.02 | locus YBL061C, strain skt5, stronger effect = lower value 1.03 | locus YBR009C, strain hhf1, stronger effect = lower value 1.02 | locus YBR021W, strain FUR4, stronger effect = lower value 1.01 | locus YBR023C, strain chs3, stronger effect = lower value 1.02 | locus YBR171W, strain sec66, stronger effect = lower value 1.04 | locus YBR229C, strain ROT2, stronger effect = lower value 1.01 | locus YBR231C, strain swc5, stronger effect = lower value 1.02 | locus YBR279W, strain paf1, stronger effect = lower value 1.03 | locus YCL011C, strain gbp2, stronger effect = lower value 1.02 | locus YCL016C, strain dcc1, stronger effect = lower value 1.02 | locus YCL029C, strain bik1, stronger effect = lower value 0.998 | locus YCL061C, strain MRC1, stronger effect = lower value 1.03 | locus YCL069W, strain vba3, stronger effect = lower value 1.02 | locus YCR088W, strain abp1, stronger effect = lower value 1.02 | locus YDL005C, strain med2, stronger effect = lower value 1.02 | locus YDL035C, strain GPR1, stronger effect = lower value 1 | locus YDL040C, strain nat1, stronger effect = lower value 1.01 | locus YDL074C, strain BRE1, stronger effect = lower value 1 | locus YDL101C, strain DUN1, stronger effect = lower value 1.01 | locus YDL185W, strain tfp1, stronger effect = lower value 1.01 | locus YDL192W, strain arf1, stronger effect = lower value 1.02 | locus YDR001C, strain nth1, stronger effect = lower value 1.02 | locus YDR069C, strain doa4, stronger effect = lower value 1.02 | locus YDR101C, strain arx1, stronger effect = lower value 0.975 | locus YDR137W, strain rgp1, stronger effect = lower value 1.03 | locus YDR150W, strain NUM1, stronger effect = lower value 1 | locus YDR159W, strain sac3, stronger effect = lower value 1.03 | locus YDR162C, strain NBP2, stronger effect = lower value 1 | locus YDR195W, strain ref2 1.04 | locus YDR297W, strain sur2, stronger effect = lower value 1.01 | locus YDR318W, strain mcm21, stronger effect = lower value 1 | locus YDR334W, strain swr1, stronger effect = lower value 1.02 | locus YDR335W, strain msn5, stronger effect = lower value 1.03 | locus YDR388W, stronger effect = lower value 1 | locus YDR392W, strain spt3, stronger effect = lower value 1 | locus YDR502C, strain sam2, stronger effect = lower value 1.01 | locus YEL003W, strain gim4, stronger effect = lower value 1.02 | locus YEL037C, strain rad23, stronger effect = lower value 1.02 | locus YEL061C, strain CIN8 (second series), stronger effect = lower value 1.02 | locus YEL061C, strain CIN8, stronger effect = lower value 1.02 | locus YER015W, strain faa2, stronger effect = lower value 1.03 | locus YER016W, strain bim1, stronger effect = lower value 1.01 | locus YER110C, stronger effect = lower value 1 | locus YER111C, strain swi4, stronger effect = lower value 1.03 | locus YER155C, strain BEM2 (second series), stronger effect = lower value 1.05 | locus YER155C, strain BEM2, stronger effect = lower value 1 | locus YER167W, strain BCK2, stronger effect = lower value 1.01 | locus YFR010W, strain ubp6, stronger effect = lower value 1.01 | locus YGL078C, strain dbp3, stronger effect = lower value 1.01 | locus YGL086W, strain mad1, stronger effect = lower value 0.999 | locus YGL167C, strain pmr1, stronger effect = lower value 1.03 | locus YGL173C, strain kem1, stronger effect = lower value 1.03 | locus YGL227W, strain vid30, stronger effect = lower value 1.02 | locus YGL240W, strain doc1, stronger effect = lower value 1.04 | locus YGL248W, strain PDE1, stronger effect = lower value 1.01 | locus YGL253W, strain hxk2, stronger effect = lower value 1.02 | locus YGR078C, strain PAC10, stronger effect = lower value 1 | locus YGR135W, strain pre9, stronger effect = lower value 1.05 | locus YGR229C, strain SMI1, stronger effect = lower value 1 | locus YGR252W, strain gcn5, stronger effect = lower value 1.01 | locus YHR013C, strain ard1, stronger effect = lower value 1.06 | locus YHR027C, strain rpn1, stronger effect = lower value 1.06 | locus YHR030C, strain SLT2, stronger effect = lower value 1 and 0.98 | locus YHR079C, strain IRE1 (second series), stronger effect = lower value 1.01 | locus YHR079C, strain IRE1, stronger effect = lower value 0.968 | locus YHR094C, strain hxt1, stronger effect = lower value 0.998 | locus YHR129C, strain ARP1, stronger effect = lower value 0.994 | locus YHR142W, strain chs7, stronger effect = lower value 1.01 | locus YHR200W, strain rpn10, stronger effect = lower value 1.01 | locus YIL066C, strain RNR3, stronger effect = lower value 1 | locus YIL073C, strain SPO22, stronger effect = lower value 1.04 | locus YIL125W, strain kgd1, stronger effect = lower value 1.01 | locus YIR030C, strain dcg1, stronger effect = lower value 1.01 | locus YJL092W, strain hpr5, stronger effect = lower value 1.03 | locus YJL095W, strain BCK1 (second series), stronger effect = lower value 1.01 | locus YJL095W, strain BCK1, stronger effect = lower value 1.01 and 0.986 | locus YJL115W, strain asf1, stronger effect = lower value 1.03 | locus YJL129C, strain trk1, stronger effect = lower value 1.04 | locus YJL134W, strain LCB3, stronger effect = lower value 1.01 | locus YJL154C, strain vps35, stronger effect = lower value 1.02 | locus YJL164C, strain tpk1, stronger effect = lower value 1.04 | locus YJL166W, strain qcr8, stronger effect = lower value 1.03 | locus YJL168C, strain set2, stronger effect = lower value 1 | locus YJL187C, strain SWE1 (second series), stronger effect = lower value 1 | locus YJL187C, strain SWE1, stronger effect = lower value 1.01 | locus YJR043C, strain POL32, stronger effect = lower value 0.992 | locus YJR066W, strain TOR1, stronger effect = lower value 0.937 | locus YJR075W, strain HOC1, stronger effect = lower value 1 | locus YKL009W, strain mrt4, stronger effect = lower value 1.01 | locus YKL068W, stronger effect = lower value 1 | locus YKL085W, strain MDH1 (second series), stronger effect = lower value 1.01 | locus YKL085W, strain MDH1, stronger effect = lower value 1.01 | locus YKL160W, strain elf1, stronger effect = lower value 1.04 | locus YKR001C, strain vps1, stronger effect = lower value 0.993 | locus YKR026C, strain gcn3, stronger effect = lower value 1.02 | locus YKR091W, strain srl3, stronger effect = lower value 1.02 | locus YLL001W, strain dnm1, stronger effect = lower value 1.03 | locus YLL026W, stronger effect = lower value 1.01 | locus YLL041C, strain sdh2, stronger effect = lower value 1.01 | locus YLR027C, strain aat2, stronger effect = lower value 1.01 | locus YLR039C, strain RIC1, stronger effect = lower value 1.05 | locus YLR058C, strain SHM2, stronger effect = lower value 1.01 | locus YLR102C, strain apc9, stronger effect = lower value 1 | locus YLR113W, strain HOG1, stronger effect = lower value 0.985 | locus YLR221C, strain rsa3, stronger effect = lower value 1.03 | locus YLR258W, strain gsy2, stronger effect = lower value 1.02 | locus YLR262C, strain YPT6 (second series), stronger effect = lower value 1.06 | locus YLR262C, strain YPT6, stronger effect = lower value 1.02 | locus YLR268W, strain sec22, stronger effect = lower value 1.01 | locus YLR320W, strain mms22, stronger effect = lower value 1.05 | locus YLR330W, strain CHS5, stronger effect = lower value 1 | locus YLR342W, strain FKS1 (second series), stronger effect = lower value 1.01 | locus YLR342W, strain FKS1, stronger effect = lower value 1.02 | locus YLR357W, strain rsc2, stronger effect = lower value 1.05 | locus YLR370C, strain arc18, stronger effect = lower value 1.02 | locus YLR371W, strain rom2, stronger effect = lower value 0.991 | locus YLR384C, strain iki3, stronger effect = lower value 1.03 | locus YLR418C, strain cdc73, stronger effect = lower value 1.01 | locus YML016C, strain PPZ1, stronger effect = lower value 1 | locus YML032C, strain rad52, stronger effect = lower value 0.994 | locus YML120C, strain ndi1, stronger effect = lower value 1.03 | locus YML124C, strain tub3, stronger effect = lower value 1.01 | locus YMR058W, strain fet3, stronger effect = lower value 1.02 | locus YMR078C, strain ctf18, stronger effect = lower value 1.01 | locus YMR125W, strain sto1, stronger effect = lower value 1.04 | locus YMR129W, stronger effect = lower value 1.01 | locus YMR205C, strain PFK2, stronger effect = lower value 1.04 | locus YMR223W, strain ubp8, stronger effect = lower value 1.02 | locus YMR231W, strain pep5, stronger effect = lower value 1.02 | locus YMR307W, strain GAS1, stronger effect = lower value 1.01 | locus YNL067W, strain RPL9B, stronger effect = lower value 1.01 | locus YNL071W, strain lat1, stronger effect = lower value 1.03 | locus YNL183C, strain NPR1, stronger effect = lower value 0.962 | locus YNL209W, strain ssb2, stronger effect = lower value 1.01 | locus YNL233W, strain BNI4, stronger effect = lower value 1.01 | locus YNL248C, strain rpa49, stronger effect = lower value 1.03 | locus YNL250W, strain rad50, stronger effect = lower value 1.05 | locus YNL271C, strain bni1, stronger effect = lower value 1.02 | locus YNL298W, strain CLA4, stronger effect = lower value 1.01 | locus YNL307C, strain MCK1, stronger effect = lower value 1.01 | locus YNL322C, strain KRE1 (second series), stronger effect = lower value 1.04 | locus YNL322C, strain KRE1, stronger effect = lower value 1 | locus YNR049C, strain mso1, stronger effect = lower value 1.02 | locus YNR052C, strain pop2, stronger effect = lower value 1.01 | locus YOL006C, strain TOP1, stronger effect = lower value 1.05 | locus YOL012C, strain htz1 0.886 | locus YOL147C, strain pex11, stronger effect = lower value 1.01 | locus YOR001W, strain rrp6, stronger effect = lower value 1.04 | locus YOR061W, strain CKA2, stronger effect = lower value 1 | locus YOR069W, strain VPS5, stronger effect = lower value 1.01 | locus YOR070C, strain gyp1, stronger effect = lower value 1.03 | locus YOR080W, strain dia2, stronger effect = lower value 1.04 | locus YOR083W, strain WHI5, stronger effect = lower value 1.04 | locus YOR106W, strain vam3, stronger effect = lower value 1.06 | locus YOR136W, strain idh2, stronger effect = lower value 1.01 | locus YOR144C, strain elg1, stronger effect = lower value 1 | locus YOR184W, strain ser1, stronger effect = lower value 1.01 | locus YOR231W, strain MKK1, stronger effect = lower value 1 | locus YOR265W, strain rbl2, stronger effect = lower value 1.06 | locus YOR270C, strain vph1, stronger effect = lower value 1.08 | locus YOR290C, strain snf2, stronger effect = lower value 0.979 | locus YOR316C, strain cot1, stronger effect = lower value 1.01 | locus YPL051W, strain arl3, stronger effect = lower value 1.03 | locus YPL078C, strain atp4, stronger effect = lower value 1.03 | locus YPL106C, strain sse1, stronger effect = lower value 1.03 | locus YPL240C, strain hsp82, stronger effect = lower value 1.02 | locus YPL256C, strain CLN2, stronger effect = lower value 0.985 | locus YPR119W, strain clb2, stronger effect = lower value 1.01 | locus YPR141C, strain kar3, stronger effect = lower value 1.01 | locus YPR163C, strain tif3, stronger effect = lower value 1.01 | locus YPR167C, strain met16, stronger effect = lower value 1.01 | strain wtn01, stronger effect = lower value 1.02
